# The full ranking holds about 16,000 sequences; the median of “rpm ratio (pull-down/input)” is about 0.5, and the highest 2% start at about 5.5. This excerpt belongs to a sample that is enriched for the highest values.
# Target: T1, MBP-FoxP3dN (Mus musculus, UniProt Q99JB6 188-423)
# T1 sequence: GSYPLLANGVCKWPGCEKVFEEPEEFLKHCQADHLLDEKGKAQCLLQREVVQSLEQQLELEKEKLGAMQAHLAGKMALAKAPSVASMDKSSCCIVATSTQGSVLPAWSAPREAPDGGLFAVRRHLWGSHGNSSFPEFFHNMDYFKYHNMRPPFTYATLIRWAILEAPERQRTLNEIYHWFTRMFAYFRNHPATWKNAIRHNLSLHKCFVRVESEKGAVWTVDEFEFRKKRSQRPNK
# Assay: PD-seq (MBP pull-down with sequencing); 20 mM Tris-HCl pH 7.5, 100 mM NaCl, 1.5 mM MgCl2, 0.4 uM protein, 0.1 uM dsDNA library, 30 min, room temperature, amylose pull-down; high values mean tight binding
# Details: protein: recombinant; tags: His6-MBP; chain copies: 2; dsDNA, one strand shown
# In short: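 Mouse FoxP3 or FoxP1 fragment lacking the N-terminus, His6-MBP-tagged and expressed in E. coli, was incubated at 0.4 µM with 0.1 µM Klenow-filled degenerate double-stranded DNA library for 30 min at room temperature in Tris pH 7.5 buffer with NaCl and MgCl2. Complexes captured on amylose resin were washed three times and their DNA sequenced on Illumina. Binding is reads-per-million enrichment of pull-down over input, replicates pooled.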
row,Sequence,binding signal
1,GATGATTGTTCTCCCAGCTGATGAATTTTTTGCTTCGAGTAAACAAATTTTCCTAATCTTTCTGTTCAAGCGCCATCTAC,0.306 RPM ratio (pull-down/input)
2,GATGATTGTTCTCCCAGCTGATGAATTGCTTCCCTCGAGTAAACAAATTTTCCTAATCTTTCTGTTCAAGCGCCATCTAC,0.536 RPM ratio (pull-down/input)
3,GATGATTGTTCTCCCAGCTGATGAATTCGGGCATTCGAGTAAACAAATTTTCCTAATCTTTCTGTTCAAGCGCCATCTAC,4.9 RPM ratio (pull-down/input)
4,GATGATTGTTCTCCCAGCTGATGAATTCTTTTGGTCGAGTAAACAAATTTTCCTAATCTTTCTGTTCAAGCGCCATCTAC,0.31 RPM ratio (pull-down/input)
5,GATGATTGTTCTCCCAGCTGATGAATTCAACAACTCGAGTAAACAAATTTTCCTAATCTTTCTGTTCAAGCGCCATCTAC,0.576 RPM ratio (pull-down/input)
6,GATGATTGTTCTCCCAGCTGATGAATTACACTATTCGAGTAAACAAATTTTCCTAATCTTTCTGTTCAAGCGCCATCTAC,0.606 RPM ratio (pull-down/input)
7,GATGATTGTTCTCCCAGCTGATGAATTTATTTGCTCGAGTAAACAAATTTTCCTAATCTTTCTGTTCAAGCGCCATCTAC,6.11 RPM ratio (pull-down/input)
8,GATGATTGTTCTCCCAGCTGATGAATTTTTTCAATCGAGTAAACAAATTTTCCTAATCTTTCTGTTCAAGCGCCATCTAC,0.247 RPM ratio (pull-down/input)
9,GATGATTGTTCTCCCAGCTGATGAATTGACACTCTCGAGTAAACAAATTTTCCTAATCTTTCTGTTCAAGCGCCATCTAC,0.6 RPM ratio (pull-down/input)
10,GATGATTGTTCTCCCAGCTGATGAATTTGTGCGTTCGAGTAAACAAATTTTCCTAATCTTTCTGTTCAAGCGCCATCTAC,3.7 RPM ratio (pull-down/input)
11,GATGATTGTTCTCCCAGCTGATGAATTTTGCGTGTCGAGTAAACAAATTTTCCTAATCTTTCTGTTCAAGCGCCATCTAC,5.56 RPM ratio (pull-down/input)
12,GATGATTGTTCTCCCAGCTGATGAATTTATGCAATCGAGTAAACAAATTTTCCTAATCTTTCTGTTCAAGCGCCATCTAC,4.25 RPM ratio (pull-down/input)
13,GATGATTGTTCTCCCAGCTGATGAATTATTGTGTTCGAGTAAACAAATTTTCCTAATCTTTCTGTTCAAGCGCCATCTAC,2.16 RPM ratio (pull-down/input)
14,GATGATTGTTCTCCCAGCTGATGAATTGTTTTTCTCGAGTAAACAAATTTTCCTAATCTTTCTGTTCAAGCGCCATCTAC,4.35 RPM ratio (pull-down/input)
15,GATGATTGTTCTCCCAGCTGATGAATTAACACCTTCGAGTAAACAAATTTTCCTAATCTTTCTGTTCAAGCGCCATCTAC,0.408 RPM ratio (pull-down/input)
16,GATGATTGTTCTCCCAGCTGATGAATTGAGCATTTCGAGTAAACAAATTTTCCTAATCTTTCTGTTCAAGCGCCATCTAC,6.08 RPM ratio (pull-down/input)

row,Sequence,binding signal
1,GATGATTGTTCTCCCAGCTGATGAATTTTTCAACTCGAGTAAACAAATTTTCCTAATCTTTCTGTTCAAGCGCCATCTAC,0.287 RPM ratio (pull-down/input)
2,GATGATTGTTCTCCCAGCTGATGAATTGATGACATCGAGTAAACAAATTTTCCTAATCTTTCTGTTCAAGCGCCATCTAC,1.05 RPM ratio (pull-down/input)
3,GATGATTGTTCTCCCAGCTGATGAATTCCGCACTTCGAGTAAACAAATTTTCCTAATCTTTCTGTTCAAGCGCCATCTAC,1.22 RPM ratio (pull-down/input)
4,GATGATTGTTCTCCCAGCTGATGAATTGTATTTCTCGAGTAAACAAATTTTCCTAATCTTTCTGTTCAAGCGCCATCTAC,2.06 RPM ratio (pull-down/input)
5,GATGATTGTTCTCCCAGCTGATGAATTGCCCAACTCGAGTAAACAAATTTTCCTAATCTTTCTGTTCAAGCGCCATCTAC,0.42 RPM ratio (pull-down/input)
6,GATGATTGTTCTCCCAGCTGATGAATTATTCGCCTCGAGTAAACAAATTTTCCTAATCTTTCTGTTCAAGCGCCATCTAC,0.568 RPM ratio (pull-down/input)
7,GATGATTGTTCTCCCAGCTGATGAATTTCGCAACTCGAGTAAACAAATTTTCCTAATCTTTCTGTTCAAGCGCCATCTAC,5.53 RPM ratio (pull-down/input)
8,GATGATTGTTCTCCCAGCTGATGAATTATGATTGTCGAGTAAACAAATTTTCCTAATCTTTCTGTTCAAGCGCCATCTAC,4.27 RPM ratio (pull-down/input)
9,GATGATTGTTCTCCCAGCTGATGAATTTATGCGGTCGAGTAAACAAATTTTCCTAATCTTTCTGTTCAAGCGCCATCTAC,1.09 RPM ratio (pull-down/input)
10,GATGATTGTTCTCCCAGCTGATGAATTATGAAACTCGAGTAAACAAATTTTCCTAATCTTTCTGTTCAAGCGCCATCTAC,0.828 RPM ratio (pull-down/input)
11,GATGATTGTTCTCCCAGCTGATGAATTCAATTAGTCGAGTAAACAAATTTTCCTAATCTTTCTGTTCAAGCGCCATCTAC,1.25 RPM ratio (pull-down/input)
12,GATGATTGTTCTCCCAGCTGATGAATTTCTTGTGTCGAGTAAACAAATTTTCCTAATCTTTCTGTTCAAGCGCCATCTAC,1.59 RPM ratio (pull-down/input)
13,GATGATTGTTCTCCCAGCTGATGAATTATGGAAATCGAGTAAACAAATTTTCCTAATCTTTCTGTTCAAGCGCCATCTAC,0.4 RPM ratio (pull-down/input)
14,GATGATTGTTCTCCCAGCTGATGAATTAATTATGTCGAGTAAACAAATTTTCCTAATCTTTCTGTTCAAGCGCCATCTAC,1.89 RPM ratio (pull-down/input)
15,GATGATTGTTCTCCCAGCTGATGAATTATTTTACTCGAGTAAACAAATTTTCCTAATCTTTCTGTTCAAGCGCCATCTAC,0.529 RPM ratio (pull-down/input)
16,GATGATTGTTCTCCCAGCTGATGAATTAGCATTTTCGAGTAAACAAATTTTCCTAATCTTTCTGTTCAAGCGCCATCTAC,4 RPM ratio (pull-down/input)
